Data on 14 compounds can be found in PubChem BioAssay (NCATS).

Results filed as inconclusive are left out. Unmarked numbers belong to inactive results. The source made the active and inactive calls. Calls follow the shape of the dose curve; as a rule, active = well fitted cell-killing curve with a large enough effect; inconclusive = small, poorly fitted or top-dose-only effect, or effect the other way; inactive = flat fitted curve, though single readings scatter.

What all share (assay): Primary qHTS to identify gynecologic anti-cancer compounds using libraries of approved drugs and bioactive compounds (AID 1345084); also: nearly all actives have a fitted effect of over 55% in size
Assay [1] concerns C33A. Conditions: Gynecologic cancer cell panel viability, ATPlite luminescence, 48 h; series mostly up to 57.5 µM. An outline of the steps: (§1)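 In this quantitative HTS, cell killing is estimated from loss of ATP-dependent luciferase light. Cells see five compound concentrations over a 48 h exposure.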
For orientation: Cellular ATP, detected with luciferase, serves as a proxy for viable cell number.

The subject of assay [2] is CAOV3. The note with it: Gynecologic cancer cell panel viability, ATPlite luminescence, 48 h; series mostly up to 57.5 µM. A digest of the protocol:
as §1

Assay [3] relates to CASKI. The note with it: Gynecologic cancer cell panel viability, ATPlite luminescence, 48 h; series mostly up to 57.5 µM. A digest of the protocol:
as §1

The subject of assay [4] is Es-2. Conditions: Gynecologic cancer cell panel viability, ATPlite luminescence, 48 h; series mostly up to 57.5 µM. A digest of the protocol: as §1
For assay [5], the system named is HeLa. The note with it: Gynecologic cancer cell panel viability, ATPlite luminescence, 48 h; series mostly up to 57.5 µM. An outline of the steps: as §1
In assay [6] the test system is Hek293T. Conditions: Gynecologic cancer cell panel viability, ATPlite luminescence, 48 h, control line for the selectivity index; series mostly up to 57.5 µM. An outline of the steps: as §1
Assay [7] concerns JEG-3. The note with it: Gynecologic cancer cell panel viability, ATPlite luminescence, 48 h; series mostly up to 57.5 µM. An outline of the steps: as §1
For assay [8], the system named is OV90. Conditions: Gynecologic cancer cell panel viability, ATPlite luminescence, 48 h; series mostly up to 57.5 µM. An outline of the steps:
as §1

Assay [9] deals with PA-1. The note with it: Gynecologic cancer cell panel viability, ATPlite luminescence, 48 h; series mostly up to 57.5 µM. An outline of the steps:
as §1

Assay [10] relates to SKOV3. Conditions: Gynecologic cancer cell panel viability, ATPlite luminescence, 48 h; series mostly up to 57.5 µM. An outline of the steps:
as §1

The subject of assay [11] is Tov-21-G. Conditions: Gynecologic cancer cell panel viability, ATPlite luminescence, 48 h; series mostly up to 57.5 µM. An outline of the steps: as §1
In assay [12] the test system is Tov112D. The note with it: Gynecologic cancer cell panel viability, ATPlite luminescence, 48 h; series mostly up to 57.5 µM. An outline of the steps:
as §1
% is scaled to controls: 0 for no effect and ±100 for the full control effect; potency is read from the fitted curve at half-maximal effect.

`C[C@@H]1O[C@@H](O[C@H]2[C@H](OC(=O)[C@]34CCC(C)(C)C[C@H]3C3=CCC5[C@@]6(C)C[C@H](O)[C@H](O[C@@H]7O[C@H](CO)[C@@H](O[C@H]8OC[C@](O)(CO)[C@H]8O)[C@H](O)[C@H]7O)[C@@](C)(CO)C6[C@H](O)C[C@@]5(C)[C@]3(C)C[C@H]4O)OC[C@H](O)[C@@H]2O)[C@H](O)[C@H](O)[C@H]1O[C@@H]1OC[C@@H](O)[C@H](O[C@@H]2OC[C@](O)(CO)[C@H]2O)[C@H]1O` (stereo partly drawn): the activity change, negative = cytotoxicity was -2.68% [at 6.55 µM] in assay [1]; -10.4% [at 6.55 µM] in assay [2]; -0.0524% [at 6.55 µM] in assay [3]; 0.233% [at 6.55 µM] in [4]; -3.15% [at 6.55 µM] in assay [5]; 2.67% [at 6.55 µM] in [6]. For the same compound, the activity change, negative = cytotoxicity in [7] was 23.3% [at 6.55 µM]; in [8], -28.7% [at 6.55 µM]; in [9], 18.7% [at 6.55 µM]; in [10], 13.1% [at 6.55 µM]; in [11] it was -9.27% [at 6.55 µM]; in [12] it was -0.812% [at 6.55 µM].

On to `COc1ccc(-c2nc(-c3ccc(-c4cccc(Cl)c4)o3)[nH]c2-c2ccc(OC)cc2)cc1`, for which the Potency entry in assay [1], in [2], in assay [3], in assay [4], in [5] and in assay [6] was “inactive” throughout. For the same compound, the Potency result in assay [7], in [8], in assay [9], in assay [10], in assay [11] and in assay [12] was “inactive” each time.

`CC1OC(OC2CCC3(C)C(CCC4(C)C3CC=C3C5CC(C)(C)CCC5(C(=O)OC5OC(CO)C(O)C(O)C5O)CCC34C(=O)O)C2(C)C)C(O)C(O)C1O` (stereo not drawn): the Potency result in assay [1], in [2], in assay [3], in assay [4], in assay [5] and in [6] was “inactive” throughout. Also, the Potency result in [7], in [8], in [9], in assay [10], in assay [11] and in assay [12] was “inactive” each time.

As for `CC1(C)C[C@H](O)C[C@@]2(C)OC(=O)C=C12`, the Potency result in assay [1], in [2], in assay [3], in assay [4], in [5] and in assay [6] was “inactive” in each case. Also, the Potency entry in assay [7], in assay [8], in [9], in assay [10], in assay [11] and in assay [12] was “inactive” each time.

Consider `C/C(=C\CC[C@@H](C)[C@H]1CC(O)[C@@]2(C)C3CC[C@H]4C(C)(C)[C@@H](OC5OCC(O)C(O)C5OC5OC(CO)C(O)C(O)C5O)CC[C@@]45C[C@@]35CC(O)[C@]12C)C(=O)O` (stereo partly drawn), for which the Potency entry in [1], in assay [2], in assay [3], in [4], in assay [5] and in [6] was “inactive” in each case. In addition, the Potency result in assay [7], in [8], in assay [9], in assay [10], in assay [11] and in assay [12] was “inactive” in each case.

In the case of `C=C[C@H]1CN2CC[C@H]1C[C@@H]2C(O)c1ccnc2ccc(OC)cc12` (stereo partly drawn), the Potency entry in assay [1], in [2], in assay [3], in assay [4], in assay [5] and in assay [6] was “inactive” throughout. Further, the Potency result in [7], in assay [8], in assay [9], in assay [10], in [11] and in [12] was “inactive” each time.

As to `O=C(OCC1=CC(O)C2C=CO[C@@H](O[C@@H]3O[C@H](CO)[C@@H](O)[C@H](O)[C@H]3O)C12)c1ccccc1` (stereo partly drawn), the Potency entry in [1], in assay [2], in assay [3], in assay [4], in assay [5] and in assay [6] was “inactive” each time. For the same compound, the Potency entry in assay [7], in assay [8], in assay [9], in assay [10], in [11] and in assay [12] was “inactive” each time.

In the case of `C[C@@H]1CCC/C=C/[C@H]2CC(=O)C[C@@H]2[C@@H](O)/C=C/C(=O)O1`, the Potency entry in assay [1], in assay [2], in assay [3], in assay [4], in assay [5] and in assay [6] was “inactive” in each case. Also, the Potency result in assay [7], in [9], in [10], in assay [11] and in [12] was “inactive” throughout. In addition, the Potency in assay [8] was 20 µM (active).

Consider `CNC12CC3C[C@@](C)(C1)C[C@](C)(C3)C2`, for which the Potency entry in [1], in assay [2], in assay [3], in [4], in assay [5] and in assay [6] was “inactive” throughout. For the same compound, the Potency entry in assay [7], in assay [8], in assay [9], in assay [10], in assay [11] and in assay [12] was “inactive” in each case.

For the compound `O=C1Nc2ccccc2C(O)(c2ccccc2)C1O` (stereo not drawn), the Potency entry in assay [1], in assay [2], in [3], in [4], in assay [5] and in assay [6] was “inactive” throughout. Moreover, the Potency result in [7], in assay [8], in [9], in assay [10], in assay [11] and in assay [12] was “inactive” each time.

On to `CCOc1ccc(S(=O)(=O)n2c(C)nc3ccccc32)cc1`, for which the Potency entry in [1], in assay [2], in [3], in assay [4], in assay [5] and in [6] was “inactive” throughout. Besides, the Potency result in assay [7], in assay [8], in [9], in assay [10], in assay [11] and in assay [12] was “inactive” each time.

Turning to `C=C[C@H]1[C@H](O[C@@H]2O[C@H](CO)[C@@H](O)[C@H](O)[C@H]2O)OC=C(C(=O)OC)[C@H]1CCOC(=O)c1cc(O)c(O)c(O)c1`, the Potency result in [1], in assay [2], in assay [3], in [4], in assay [5] and in [6] was “inactive” each time. Also, the Potency result in assay [7], in [8], in assay [9], in assay [10], in [11] and in assay [12] was “inactive” throughout.

For `COC1CC(O[C@H]2CC[C@@]3(C)C(CCC4C3[C@H](OC(C)=O)[C@@H](OC(=O)/C=C/c3ccccc3)[C@]3(C)C(C(C)=O)CC[C@]43O)C2)OC(C)C1OC1CC(OC)C(OC2CC(OC)C(OC3OC(C)C(OC4OC(CO)C(O)C(O)C4O)C(OC)C3O)C(C)O2)C(C)O1` (stereo partly drawn), the activity change, negative = cytotoxicity in [1] is -1.17% [at 6.55 µM]; in [2] it was 6.87% [at 6.55 µM]; in assay [3], 1.19% [at 6.55 µM]; in [4], 0.971% [at 6.55 µM]; in assay [5], -3.04% [at 6.55 µM]; in assay [6], -2.25% [at 6.55 µM]. The activity change, negative = cytotoxicity in [7] was -2.34% [at 6.55 µM]; in assay [8], -0.788% [at 6.55 µM]; in [9], -4.15% [at 6.55 µM]; in assay [10] it was -2.84% [at 6.55 µM]; in [11], 6.44% [at 6.55 µM]; in assay [12] it was -0.487% [at 6.55 µM].

On to `COc1ccc(C2COc3cc(O)ccc3C2)c(O)c1` (stereo not drawn), for which the Potency entry in assay [1], in assay [2], in assay [3], in assay [4], in assay [5] and in [6] was “inactive” in each case. Further, the Potency entry in assay [7], in assay [8], in assay [9], in assay [10], in assay [11] and in assay [12] was “inactive” each time.
